Test results reported in PubChem BioAssay (NCI).
Compounds without any hit were thinned out: in the full panel of roughly 79,000, 15% have a hit. Unmarked numbers belong to inactive results. Calls of active or inactive are those of the source. No stated cut-off is given here; in the data, active means growth inhibition above about 70%; inactive means the rest.

Columns and labels:
[1] = NCI Yeast Anticancer Drug Screen. Data for the rad50 strain (AID 155);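 further: 0% = growth of vehicle-only cultures of the same strain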; conditions: S. cerevisiae rad50 strain growth inhibition, active compounds read high
Method in brief: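 Compounds were tested on a yeast strain with an engineered DNA damage repair alteration; the reported value is growth inhibition normalised to vehicle treatment.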

[2] = NCI Yeast Anticancer Drug Screen. Data for the mec2-1 strain (AID 157); conditions: S. cerevisiae mec2-1 strain, active compounds read high
Method in brief: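 Compounds were applied to mec2-1 yeast cells. Their growth was then compared with that of vehicle-treated cultures to give growth inhibition.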

[3] = NCI Yeast Anticancer Drug Screen. Data for the sgs1 mgt1 strain (AID 161);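 further: 0% = growth of cultures given vehicle only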; conditions: S. cerevisiae sgs1 mgt1 strain, active compounds read high
Method in brief: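 Growth of a repair-deficient yeast mutant was monitored after compound treatment and expressed as inhibition relative to vehicle-treated cultures.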

[4] = NCI Yeast Anticancer Drug Screen. Data for the cln2 rad14 strain (AID 165);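 further: 0% = growth equal to vehicle treated cultures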; conditions: S. cerevisiae cln2 rad14 strain, active compounds read high
Method in brief: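 Strain: cln2 rad14 yeast, altered in cell cycle control and DNA damage repair. Read-out: growth inhibition vs vehicle.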

[5] = NCI Yeast Anticancer Drug Screen. Data for the mlh1 rad18 strain (AID 175); conditions: S. cerevisiae mlh1 rad18 strain growth inhibition, active compounds read high
Method in brief: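 A repair-deficient yeast strain is exposed to test compound, and growth is scored relative to vehicle-treated controls.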

[6] = NCI Yeast Anticancer Drug Screen. Data for the bub3 strain (AID 167); conditions: S. cerevisiae bub3 mutant strain, active compounds read high
Method in brief: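 Growth of a checkpoint-deficient yeast mutant is measured after compound exposure. Values represent inhibition relative to vehicle.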

[7] = at 5.0 µM (retest, dose inferred, filed as 0.5)
[8] = at 50.0 µM (retest, dose inferred, filed as 5.0)

Structure (SMILES)	growth inhibition [1, 7] [%]	growth inhibition [1, 8]	growth inhibition ([1]; at 50.0 µM)	growth inhibition [2, 7] [%]	growth inhibition [2, 8]	growth inhibition ([2]; at 50.0 µM)	growth inhibition [3, 7] [%]	growth inhibition [3, 8]	growth inhibition ([3]; at 50.0 µM)	growth inhibition [4, 7] [%]	growth inhibition [4, 8]	growth inhibition ([4]; at 50.0 µM)	growth inhibition [5, 7] [%]	growth inhibition [5, 8]	growth inhibition ([5]; at 50.0 µM)	growth inhibition [6, 7] [%]	growth inhibition [6, 8]	growth inhibition ([6]; at 50.0 µM)
COc1cc2oc(-c3ccc(O)cc3O)c(CC=C(C)C)c(=O)c2c(O)c1/C=C/C(C)C	17	97% (active)	89.5% (active)	8	98% (active)	90.7% (active)	10	97% (active)	91% (active)	24	98% (active)	88.8% (active)	9	97% (active)	90.3% (active)	–	–	–
CN(C)c1cccc(F)c1C(=O)NC(=O)Nc1ccc(Cl)cc1	2	3%	79.7% (active)	1	4%	75.7% (active)	0	7%	85.9% (active)	–	–	–	17	-2%	91.5% (active)	1	11%	83% (active)
CC1CC(c2ccccc2)CC(C)N1c1ccc2ccccc2c1 (configuration not stated)	9	82% (active)	77.8% (active)	13	74% (active)	69.3%	1	–	77% (active)	5	61%	36.4%	2	84% (active)	93.3% (active)	0	65%	93.7% (active)
O=C(Nc1ccccc1)c1cc(Cl)ccc1O	-12	33%	62.8%	3	46%	76% (active)	32	61%	71.8% (active)	24	33%	58.5%	21	74% (active)	84% (active)	–	–	–
COCC1C(=O)c2cc3c(cc2C12C=CC1(C=C2)OCCO1)OCO3 (configuration not stated)	36	7%	86% (active)	15	-7%	91.8% (active)	–	–	–	9	20%	90.2% (active)	50	-14%	88.2% (active)	40	-7%	91.1% (active)
CCC[CH2][Sn]([CH2]CCC)([O]C(=O)c1cc(F)cc(F)c1)[O]C(=O)c1cc(F)cc(F)c1	54	54%	22.4%	26	26%	52.4%	65	65%	16.4%	–	–	–	21	21%	68.1%	21	21%	67.7%
CC(C(O)c1ccccc1)C(O)(C(F)(F)F)C(F)(F)F (configuration not stated)	8	13%	8.95%	6	-3%	-7.6%	3	10%	-15.9%	–	–	–	18	6%	17.4%	-2	-7%	-19.6%
CC(=O)c1cc(-c2ccccc2)nc2ccccc12	-5	38%	89.2% (active)	-29	84% (active)	94.1% (active)	–	–	–	-25	35%	74.5% (active)	4	88% (active)	97.1% (active)	-28	87% (active)	87% (active)
O=C(N/C(=C\c1ccccc1Cl)c1nc2ccccc2s1)c1ccccc1	20	99% (active)	99% (active)	13	99% (active)	99.2% (active)	–	–	–	11	99% (active)	99% (active)	20	99% (active)	99.1% (active)	30	99% (active)	98.8% (active)
C=CCOc1ccc(N=NC(C#N)C#N)cc1	8	88% (active)	98.6% (active)	5	87% (active)	98.3% (active)	3	88% (active)	52.7%	–	–	–	4	93% (active)	54%	-2	91% (active)	97.8% (active)
COC(=O)c1cc(-c2ccccc2)[nH]c(=O)c1C#N	-8	-32%	44.5%	-18	-15%	5.25%	-5	-16%	75.8% (active)	-36	-21%	22.6%	0	-21%	52%	–	–	–
